According to paper PMC7862700, “An all-to-all approach to the identification of sequence-specific readers for epigenetic DNA modifications on cytosine”:

Tests used:
Test in all cases: DAPPL (digital affinity profiling via proximity ligation, sequencing); 10 mM Tris-HCl pH 7.5, 50 mM NaCl, 1 mM DTT, 4% glycerol, room temperature, 30 min; GST-TFs on glutathione beads, 16-mer random dsDNA library, 0.1% formaldehyde crosslink after washing; high values mean tight binding
[1] = target: T1, FLI1 (Homo sapiens, UniProt Q01543 1-452); conditions: protein: recombinant; tags: N-terminal GST; dsDNA, one strand shown
T1 sequence: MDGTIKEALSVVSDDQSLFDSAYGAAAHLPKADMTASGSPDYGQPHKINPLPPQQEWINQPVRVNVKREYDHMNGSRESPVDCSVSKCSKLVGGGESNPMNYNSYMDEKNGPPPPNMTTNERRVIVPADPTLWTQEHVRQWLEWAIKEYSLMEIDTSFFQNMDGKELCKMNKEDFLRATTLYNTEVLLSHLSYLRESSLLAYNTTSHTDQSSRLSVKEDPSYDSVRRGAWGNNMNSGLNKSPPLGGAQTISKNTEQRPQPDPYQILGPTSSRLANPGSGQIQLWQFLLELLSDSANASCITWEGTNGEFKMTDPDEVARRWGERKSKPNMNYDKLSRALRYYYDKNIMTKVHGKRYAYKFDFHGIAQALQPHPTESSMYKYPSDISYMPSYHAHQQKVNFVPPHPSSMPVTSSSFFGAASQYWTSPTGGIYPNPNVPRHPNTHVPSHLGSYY
Procedure, shortened: (§1)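 Sequencing on an Illumina NextSeq500 followed washing, crosslinking with 0.1% formaldehyde, proximity ligation (BsaI/T4 ligase, 1 h, 37 °C) and PCR amplification of pools that had been incubated for 30 min at room temperature with 200 nmole of a random double-stranded 16-mer DNA library in Tris/NaCl/DTT/glycerol buffer. Each pool held DNA-barcoded human transcription factors, expressed in yeast as GST fusions and captured on glutathione beads, plus a tag-only sample. Binding signal is a hexamer's read frequency for a factor divided by its frequency in the tag-only sample.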

[2] = target: T2, ELK1 (Homo sapiens, UniProt P19419 1-428); conditions: protein: recombinant; tags: N-terminal GST; dsDNA, one strand shown
T2 sequence: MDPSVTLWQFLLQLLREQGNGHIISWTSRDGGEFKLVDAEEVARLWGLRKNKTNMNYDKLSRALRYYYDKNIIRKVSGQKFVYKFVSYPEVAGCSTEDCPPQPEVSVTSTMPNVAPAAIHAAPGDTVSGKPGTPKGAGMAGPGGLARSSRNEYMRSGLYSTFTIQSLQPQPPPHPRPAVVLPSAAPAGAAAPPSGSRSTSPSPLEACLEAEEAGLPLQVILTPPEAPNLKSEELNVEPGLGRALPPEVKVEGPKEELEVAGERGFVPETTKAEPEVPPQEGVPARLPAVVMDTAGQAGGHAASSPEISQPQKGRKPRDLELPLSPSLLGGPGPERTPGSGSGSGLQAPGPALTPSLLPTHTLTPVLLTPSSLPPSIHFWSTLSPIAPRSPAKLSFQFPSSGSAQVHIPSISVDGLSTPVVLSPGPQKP
Procedure, shortened: as §1

[3] = target: T3, GABPA (Homo sapiens, UniProt Q06546 1-454); conditions: protein: recombinant; tags: N-terminal GST; dsDNA, one strand shown
T3 sequence: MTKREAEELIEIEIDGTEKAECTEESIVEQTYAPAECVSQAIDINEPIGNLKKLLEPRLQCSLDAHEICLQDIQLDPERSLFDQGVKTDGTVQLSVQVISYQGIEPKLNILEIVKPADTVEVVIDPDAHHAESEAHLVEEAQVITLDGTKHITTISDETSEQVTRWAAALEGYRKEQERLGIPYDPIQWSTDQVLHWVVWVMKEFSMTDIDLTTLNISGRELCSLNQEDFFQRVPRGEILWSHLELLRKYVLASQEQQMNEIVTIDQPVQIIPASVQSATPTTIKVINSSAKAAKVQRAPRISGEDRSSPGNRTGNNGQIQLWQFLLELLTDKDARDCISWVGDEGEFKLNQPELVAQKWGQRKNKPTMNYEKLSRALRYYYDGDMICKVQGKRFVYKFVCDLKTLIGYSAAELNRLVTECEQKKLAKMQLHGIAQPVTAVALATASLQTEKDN
Procedure, shortened: as §1

[4] = target: T4, ERG (Homo sapiens, UniProt P11308 1-479); conditions: protein: recombinant; tags: N-terminal GST; dsDNA, one strand shown
T4 sequence: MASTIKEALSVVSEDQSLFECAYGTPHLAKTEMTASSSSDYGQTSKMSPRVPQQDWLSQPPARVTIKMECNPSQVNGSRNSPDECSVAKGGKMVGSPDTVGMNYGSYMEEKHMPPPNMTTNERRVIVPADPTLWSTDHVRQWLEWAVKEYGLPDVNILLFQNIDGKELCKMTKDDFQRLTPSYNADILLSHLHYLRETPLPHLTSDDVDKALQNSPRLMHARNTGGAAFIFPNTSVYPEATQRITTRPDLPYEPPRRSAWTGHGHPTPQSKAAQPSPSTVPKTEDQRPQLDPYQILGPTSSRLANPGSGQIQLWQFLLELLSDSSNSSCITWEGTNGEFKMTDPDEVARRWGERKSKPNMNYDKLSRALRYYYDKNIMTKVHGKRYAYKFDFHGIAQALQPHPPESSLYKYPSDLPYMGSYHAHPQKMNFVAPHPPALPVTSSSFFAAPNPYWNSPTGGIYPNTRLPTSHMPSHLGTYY
Procedure, shortened: as §1

[5] = target: ELF1 (Homo sapiens, UniProt P32519 1-619); conditions: protein: recombinant; tags: N-terminal GST; dsDNA, one strand shown
Procedure, shortened: as §1

[6] = target: T5, EHF (Homo sapiens, UniProt Q9NZC4 1-300); conditions: protein: recombinant; tags: N-terminal GST; dsDNA, one strand shown
T5 sequence: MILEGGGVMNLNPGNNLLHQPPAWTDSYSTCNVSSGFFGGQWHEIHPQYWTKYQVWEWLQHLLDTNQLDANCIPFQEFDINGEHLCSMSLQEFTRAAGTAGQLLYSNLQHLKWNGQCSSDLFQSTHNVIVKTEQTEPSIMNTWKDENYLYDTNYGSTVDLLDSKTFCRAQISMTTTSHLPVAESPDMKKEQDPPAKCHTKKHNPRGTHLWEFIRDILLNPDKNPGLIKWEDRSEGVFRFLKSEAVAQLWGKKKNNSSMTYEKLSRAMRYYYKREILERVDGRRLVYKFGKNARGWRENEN
Procedure, shortened: as §1

[7] = target: SPI1 (Homo sapiens, UniProt P17947 1-270); conditions: protein: recombinant; tags: N-terminal GST; dsDNA, one strand shown
Procedure, shortened: as §1

[8] = target: SPIB (Homo sapiens, UniProt Q01892 1-262); conditions: protein: recombinant; tags: N-terminal GST; dsDNA, one strand shown
Procedure, shortened: as §1

[9] = target: T6, ELK3 (Homo sapiens, UniProt P41970 1-407); conditions: protein: recombinant; tags: N-terminal GST; dsDNA, one strand shown
T6 sequence: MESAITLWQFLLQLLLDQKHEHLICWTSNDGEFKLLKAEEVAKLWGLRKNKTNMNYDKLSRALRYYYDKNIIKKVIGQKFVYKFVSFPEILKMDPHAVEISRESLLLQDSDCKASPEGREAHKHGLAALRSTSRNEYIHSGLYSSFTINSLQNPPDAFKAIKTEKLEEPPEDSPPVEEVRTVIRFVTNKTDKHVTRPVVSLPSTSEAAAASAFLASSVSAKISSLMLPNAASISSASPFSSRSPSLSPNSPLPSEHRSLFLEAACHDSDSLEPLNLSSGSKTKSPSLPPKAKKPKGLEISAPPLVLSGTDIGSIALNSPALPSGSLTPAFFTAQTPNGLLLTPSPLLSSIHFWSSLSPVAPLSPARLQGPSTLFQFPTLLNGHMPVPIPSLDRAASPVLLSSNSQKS
Procedure, shortened: as §1

[10] = target: T7, FEV (Homo sapiens, UniProt Q99581 1-238); conditions: protein: recombinant; tags: N-terminal GST; dsDNA, one strand shown
T7 sequence: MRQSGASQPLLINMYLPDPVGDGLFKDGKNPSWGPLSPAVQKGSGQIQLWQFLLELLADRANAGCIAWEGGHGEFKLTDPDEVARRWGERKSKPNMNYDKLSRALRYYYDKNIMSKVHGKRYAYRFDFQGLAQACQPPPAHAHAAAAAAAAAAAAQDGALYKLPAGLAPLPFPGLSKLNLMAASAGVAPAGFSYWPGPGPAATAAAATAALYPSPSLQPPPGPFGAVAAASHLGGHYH
Procedure, shortened: as §1

[11] = target: ETV5 (Homo sapiens, UniProt P41161 1-510); conditions: protein: recombinant; tags: N-terminal GST; dsDNA, one strand shown
Procedure, shortened: as §1

[12] = target: HSF1 (Homo sapiens, UniProt Q00613 1-529); conditions: protein: recombinant; tags: N-terminal GST; chain copies: 3; dsDNA, one strand shown
Procedure, shortened: as §1

[13] = target: T8, SPIC (Homo sapiens, UniProt Q8N5J4 1-248); conditions: protein: recombinant; tags: N-terminal GST; dsDNA, one strand shown
T8 sequence: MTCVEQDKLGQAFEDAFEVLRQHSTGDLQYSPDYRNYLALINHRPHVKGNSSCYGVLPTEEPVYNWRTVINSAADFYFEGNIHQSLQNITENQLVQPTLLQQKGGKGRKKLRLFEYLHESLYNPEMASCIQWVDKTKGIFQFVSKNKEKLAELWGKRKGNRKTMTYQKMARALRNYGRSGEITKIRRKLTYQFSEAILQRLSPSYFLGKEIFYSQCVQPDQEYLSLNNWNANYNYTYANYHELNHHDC
Procedure, shortened: as §1

[14] = target: ELF4 (Homo sapiens, UniProt Q99607 1-663); conditions: protein: recombinant; tags: N-terminal GST; dsDNA, one strand shown
Procedure, shortened: as §1

[15] = target: T9, ELK4 (Homo sapiens, UniProt P28324-2 1-405); conditions: protein: recombinant; tags: N-terminal GST; dsDNA, one strand shown
T9 sequence: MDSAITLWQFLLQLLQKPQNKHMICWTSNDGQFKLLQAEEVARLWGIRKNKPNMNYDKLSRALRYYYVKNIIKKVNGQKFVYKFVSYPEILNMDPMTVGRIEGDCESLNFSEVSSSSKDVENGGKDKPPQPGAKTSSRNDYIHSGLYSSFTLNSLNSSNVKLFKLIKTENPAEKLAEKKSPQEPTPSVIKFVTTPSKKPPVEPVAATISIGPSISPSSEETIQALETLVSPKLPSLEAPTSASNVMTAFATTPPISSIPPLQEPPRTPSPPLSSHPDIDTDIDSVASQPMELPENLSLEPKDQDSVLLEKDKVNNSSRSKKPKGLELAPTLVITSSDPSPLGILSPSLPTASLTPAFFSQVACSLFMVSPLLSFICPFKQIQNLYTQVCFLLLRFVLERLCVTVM
Procedure, shortened: as §1

[16] = target: T10, ETV2 (Homo sapiens, UniProt O00321 1-342); conditions: protein: recombinant; tags: N-terminal GST; dsDNA, one strand shown
T10 sequence: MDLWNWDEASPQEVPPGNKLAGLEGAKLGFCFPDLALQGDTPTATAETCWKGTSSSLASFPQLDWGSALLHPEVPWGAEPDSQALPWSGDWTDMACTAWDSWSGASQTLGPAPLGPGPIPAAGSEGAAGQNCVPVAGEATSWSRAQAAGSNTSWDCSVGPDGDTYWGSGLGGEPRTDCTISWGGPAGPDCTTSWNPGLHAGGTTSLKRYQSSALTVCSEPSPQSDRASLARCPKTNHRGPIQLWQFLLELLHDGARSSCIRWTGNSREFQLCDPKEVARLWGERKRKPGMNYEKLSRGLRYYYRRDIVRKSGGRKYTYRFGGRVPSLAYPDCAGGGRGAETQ
Procedure, shortened: as §1

[17] = target: T11, ELF3 (Homo sapiens, UniProt P78545 1-371); conditions: protein: recombinant; tags: N-terminal GST; dsDNA, one strand shown
T11 sequence: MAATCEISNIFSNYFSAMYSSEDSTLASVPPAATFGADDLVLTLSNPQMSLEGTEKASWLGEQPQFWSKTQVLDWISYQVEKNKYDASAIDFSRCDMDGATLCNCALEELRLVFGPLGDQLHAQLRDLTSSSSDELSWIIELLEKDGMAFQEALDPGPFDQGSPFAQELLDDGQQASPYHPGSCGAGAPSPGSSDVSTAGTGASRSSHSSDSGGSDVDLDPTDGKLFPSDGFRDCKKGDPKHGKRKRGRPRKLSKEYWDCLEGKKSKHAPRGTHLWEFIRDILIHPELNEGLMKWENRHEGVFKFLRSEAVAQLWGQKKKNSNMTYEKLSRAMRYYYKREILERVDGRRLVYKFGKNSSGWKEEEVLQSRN
Procedure, shortened: as §1

[18] = target: CRX (Homo sapiens, UniProt O43186 1-299); conditions: protein: recombinant; tags: N-terminal GST; dsDNA, one strand shown
Procedure, shortened: as §1

[19] = target: ETV1 (Homo sapiens, UniProt P50549 1-477); conditions: protein: recombinant; tags: N-terminal GST; dsDNA, one strand shown
Procedure, shortened: as §1

Sequence of ELF1 (P32519 whole entry): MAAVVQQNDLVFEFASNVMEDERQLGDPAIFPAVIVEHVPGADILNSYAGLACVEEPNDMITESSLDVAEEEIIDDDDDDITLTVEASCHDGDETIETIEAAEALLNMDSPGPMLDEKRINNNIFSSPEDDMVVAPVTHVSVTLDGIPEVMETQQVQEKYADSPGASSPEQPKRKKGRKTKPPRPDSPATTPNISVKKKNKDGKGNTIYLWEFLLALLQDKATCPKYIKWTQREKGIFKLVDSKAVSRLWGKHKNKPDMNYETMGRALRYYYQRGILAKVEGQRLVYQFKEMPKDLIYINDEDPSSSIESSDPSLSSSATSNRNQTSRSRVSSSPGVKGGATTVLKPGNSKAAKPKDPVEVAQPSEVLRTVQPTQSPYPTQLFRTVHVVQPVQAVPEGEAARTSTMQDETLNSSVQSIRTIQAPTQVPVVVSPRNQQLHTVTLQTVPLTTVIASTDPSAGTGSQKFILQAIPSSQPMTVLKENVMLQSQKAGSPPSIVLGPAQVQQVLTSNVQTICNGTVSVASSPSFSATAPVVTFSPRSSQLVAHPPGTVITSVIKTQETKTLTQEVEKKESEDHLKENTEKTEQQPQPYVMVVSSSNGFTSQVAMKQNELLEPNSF
Sequence of SPIB (Q01892 whole entry): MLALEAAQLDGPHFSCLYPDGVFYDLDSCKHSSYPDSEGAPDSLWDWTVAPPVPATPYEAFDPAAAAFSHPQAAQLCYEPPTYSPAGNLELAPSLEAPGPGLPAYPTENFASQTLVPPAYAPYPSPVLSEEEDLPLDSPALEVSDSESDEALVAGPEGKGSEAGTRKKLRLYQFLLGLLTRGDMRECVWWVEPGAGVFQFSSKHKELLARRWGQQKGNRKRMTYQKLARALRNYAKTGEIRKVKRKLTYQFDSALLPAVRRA
Sequence of ETV1 (P50549 whole entry): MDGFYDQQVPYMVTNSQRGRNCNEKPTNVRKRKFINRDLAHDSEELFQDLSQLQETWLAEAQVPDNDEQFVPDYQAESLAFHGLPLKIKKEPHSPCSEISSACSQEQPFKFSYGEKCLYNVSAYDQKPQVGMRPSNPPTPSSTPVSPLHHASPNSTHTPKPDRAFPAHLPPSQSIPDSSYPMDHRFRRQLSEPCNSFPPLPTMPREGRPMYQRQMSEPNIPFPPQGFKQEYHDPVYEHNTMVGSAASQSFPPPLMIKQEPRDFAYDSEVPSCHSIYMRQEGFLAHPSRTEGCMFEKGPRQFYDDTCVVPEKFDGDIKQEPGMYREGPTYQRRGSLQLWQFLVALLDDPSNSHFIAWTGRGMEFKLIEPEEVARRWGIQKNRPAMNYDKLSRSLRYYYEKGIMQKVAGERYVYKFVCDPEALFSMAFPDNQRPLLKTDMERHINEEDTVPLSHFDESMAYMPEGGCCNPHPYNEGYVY
Sequence of ETV5 (P41161 whole entry): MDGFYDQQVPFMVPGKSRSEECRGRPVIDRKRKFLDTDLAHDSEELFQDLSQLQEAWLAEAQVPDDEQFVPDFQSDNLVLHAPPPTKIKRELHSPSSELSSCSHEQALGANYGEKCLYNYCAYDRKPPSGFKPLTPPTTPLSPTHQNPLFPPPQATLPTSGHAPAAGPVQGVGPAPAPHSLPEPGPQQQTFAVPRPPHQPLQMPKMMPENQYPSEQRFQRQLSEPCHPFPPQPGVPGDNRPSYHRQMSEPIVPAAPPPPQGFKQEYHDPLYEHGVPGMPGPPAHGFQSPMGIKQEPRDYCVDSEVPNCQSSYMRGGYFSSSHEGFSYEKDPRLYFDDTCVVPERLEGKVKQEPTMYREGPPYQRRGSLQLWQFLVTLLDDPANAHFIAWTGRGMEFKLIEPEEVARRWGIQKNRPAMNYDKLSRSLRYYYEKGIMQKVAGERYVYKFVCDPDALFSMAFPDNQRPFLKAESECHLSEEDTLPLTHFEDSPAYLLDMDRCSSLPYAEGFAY
Sequence of CRX (O43186 whole entry): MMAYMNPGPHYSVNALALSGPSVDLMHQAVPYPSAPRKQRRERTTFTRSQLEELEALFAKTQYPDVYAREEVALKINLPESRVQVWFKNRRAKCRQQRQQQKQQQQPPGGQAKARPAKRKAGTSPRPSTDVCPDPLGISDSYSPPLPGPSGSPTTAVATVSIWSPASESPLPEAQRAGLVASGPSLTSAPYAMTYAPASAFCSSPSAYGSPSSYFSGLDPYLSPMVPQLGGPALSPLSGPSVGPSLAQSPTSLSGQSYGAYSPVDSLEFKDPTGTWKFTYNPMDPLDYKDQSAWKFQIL
Sequence of HSF1 (Q00613 whole entry): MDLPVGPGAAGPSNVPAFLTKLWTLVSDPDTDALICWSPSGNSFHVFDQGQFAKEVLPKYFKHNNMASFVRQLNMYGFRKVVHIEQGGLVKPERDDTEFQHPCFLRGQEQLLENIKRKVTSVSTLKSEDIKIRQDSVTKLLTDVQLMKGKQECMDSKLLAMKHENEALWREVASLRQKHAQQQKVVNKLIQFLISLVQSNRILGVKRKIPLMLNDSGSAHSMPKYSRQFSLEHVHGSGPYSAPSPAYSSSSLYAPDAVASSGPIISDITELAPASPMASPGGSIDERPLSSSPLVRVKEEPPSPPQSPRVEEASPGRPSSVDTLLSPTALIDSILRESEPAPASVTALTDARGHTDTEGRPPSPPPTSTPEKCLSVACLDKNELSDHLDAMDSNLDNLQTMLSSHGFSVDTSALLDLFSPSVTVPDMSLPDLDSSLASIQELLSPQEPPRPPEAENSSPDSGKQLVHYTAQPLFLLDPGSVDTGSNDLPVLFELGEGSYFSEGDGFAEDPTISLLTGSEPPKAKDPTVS
Sequence of ELF4 (Q99607 whole entry): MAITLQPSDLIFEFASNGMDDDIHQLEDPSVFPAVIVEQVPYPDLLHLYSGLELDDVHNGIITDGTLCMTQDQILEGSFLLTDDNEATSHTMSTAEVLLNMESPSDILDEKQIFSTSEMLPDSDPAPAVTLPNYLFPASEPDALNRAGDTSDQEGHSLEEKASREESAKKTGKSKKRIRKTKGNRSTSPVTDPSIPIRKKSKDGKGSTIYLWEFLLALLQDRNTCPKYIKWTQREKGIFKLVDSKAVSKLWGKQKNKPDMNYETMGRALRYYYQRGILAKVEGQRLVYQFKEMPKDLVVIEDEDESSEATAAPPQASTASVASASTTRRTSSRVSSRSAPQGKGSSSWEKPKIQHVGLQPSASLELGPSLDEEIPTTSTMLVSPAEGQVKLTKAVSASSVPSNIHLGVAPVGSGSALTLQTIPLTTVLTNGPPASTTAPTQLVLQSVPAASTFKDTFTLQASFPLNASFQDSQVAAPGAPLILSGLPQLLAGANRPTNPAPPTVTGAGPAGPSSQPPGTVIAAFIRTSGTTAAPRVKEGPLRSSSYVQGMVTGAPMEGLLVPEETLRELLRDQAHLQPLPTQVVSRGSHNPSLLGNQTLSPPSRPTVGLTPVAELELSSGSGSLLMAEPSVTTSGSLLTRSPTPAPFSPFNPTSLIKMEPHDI

For GCACTT, the binding signal [1] was 1.61 fold enrichment (6-mer frequency, TF over GST control), the binding signal [2] was 2 fold enrichment (6-mer frequency, TF over GST control) and the binding signal [3] was 1.87 fold enrichment (6-mer frequency, TF over GST control). The binding signal [4] was 1.93 fold enrichment (6-mer frequency, TF over GST control), the binding signal [5] was 1.77 fold enrichment (6-mer frequency, TF over GST control) and the binding signal [6] was 1.79 fold enrichment (6-mer frequency, TF over GST control). For the same sequence, the binding signal [7] was 2.23 fold enrichment (6-mer frequency, TF over GST control), the binding signal [8] was 1.7 fold enrichment (6-mer frequency, TF over GST control) and the binding signal [9] was 1.99 fold enrichment (6-mer frequency, TF over GST control). For the same sequence, the binding signal [10] was 2.33 fold enrichment (6-mer frequency, TF over GST control), the binding signal [11] was 1.88 fold enrichment (6-mer frequency, TF over GST control) and the binding signal [12] was 1.17 fold enrichment (6-mer frequency, TF over GST control). For the same sequence, the binding signal [13] was 1.63 fold enrichment (6-mer frequency, TF over GST control), the binding signal [14] was 1.77 fold enrichment (6-mer frequency, TF over GST control) and the binding signal [15] was 1.62 fold enrichment (6-mer frequency, TF over GST control). For the same sequence, the binding signal [16] was 1.66 fold enrichment (6-mer frequency, TF over GST control), the binding signal [17] was 1.85 fold enrichment (6-mer frequency, TF over GST control) and the binding signal [18] was 1.16 fold enrichment (6-mer frequency, TF over GST control). The binding signal [19] was 1.86 fold enrichment (6-mer frequency, TF over GST control).
